Where two headings read alike, the source gives them in different places.

One experiment has as its system PIP5K1A. The conditions noted are these: concentration: 1 μM, replicates: in singlicate; n = 1.
The next experiment relates to PIP5K1C. The conditions noted are these: concentration: 1 μM, replicates: in singlicate; n = 1.
The next experiment deals with PIP5K2B. The conditions noted are these: concentration: 1 μM, replicates: in singlicate; n = 1.
In a further experiment the test system is T1, PIP5K2C.
T1 construct: gene PIP4K2C
The conditions noted are these: concentration: 1 μM, replicates: in singlicate; n = 1.

The next experiment concerns T2, PKAC-alpha.
T2 construct: gene PRKACA
The conditions noted are these: n = 1.

For another experiment, the system named is T3, PKAC-beta.
T3 construct: gene PRKACB
The conditions noted are these: n = 1.

The next experiment relates to PKMYT1. The conditions noted are these: concentration: 1 μM, replicates: in singlicate; n = 1.
For the next experiment, the system named is PKN1. The conditions noted are these: n = 1.
A further experiment relates to PKN2. The conditions noted are these: concentration: 1 μM, replicates: in singlicate; n = 1.
In the next experiment the test system is PLK1. The conditions noted are these: concentration: 1 μM, replicates: in singlicate; n = 1.
The next experiment relates to PLK2. The conditions noted are these: concentration: 1 μM, replicates: in singlicate; n = 1.
Another experiment has as its system PLK3. The conditions noted are these: concentration: 1 μM, replicates: in singlicate; n = 1.
A further experiment has as its system PLK4. The conditions noted are these: concentration: 1 μM, replicates: in singlicate; n = 1.
Another experiment has as its system PRKCD. The conditions noted are these: n = 1.
Another experiment has as its system PRKCE. The conditions noted are these: concentration: 1 μM, replicates: in singlicate; n = 1.
A further experiment deals with PRKCH. The conditions noted are these: concentration: 1 μM, replicates: in singlicate; n = 1.
The subject of the next experiment is PRKCI. The conditions noted are these: n = 1.
The next experiment concerns PRKCQ. The conditions noted are these: concentration: 1 μM, replicates: in singlicate; n = 1.
Another experiment has as its system PRKD1. The conditions noted are these: concentration: 1 μM, replicates: in singlicate; n = 1.
In the next experiment the test system is PRKD2. The conditions noted are these: concentration: 1 μM, replicates: in singlicate; n = 1.
Where [1] appears, read: concentration: 1 μM, replicates: in singlicate.
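Further: KINOMEscan kinase panel screen.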

Turning to `COc1cc2c(cc1OCCN1CCNCC1)ncc1c3ccc(C#N)cc3[nH]c21`, the “%Inh” value with PIP5K1A turned out to be 58%; with PIP5K1C it was 1%; in the experiment with PIP5K2B, 46%; in the experiment with PIP5K2C, 16%; with PKAC-alpha (setting [1]) it was 0%; in the experiment on PKAC-beta (setting [1]), 0%. The “%Inh” value in the experiment with PKMYT1 is on record as 0%; in the experiment with PKN1 (setting [1]), 61%; with PKN2 it was 41%; in the experiment with PLK1 it was 28%; with PLK2 it was 22%; in the experiment with PLK3, 20%. Further, the “%Inh” value in the experiment with PLK4 was 32%; with PRKCD (setting [1]), 0%; in the experiment with PRKCE, 19%; in the experiment on PRKCH, 0%; in the experiment on PRKCI (setting [1]), 24%; with PRKCQ, 0%. The “%Inh” value in the experiment on PRKD1 and in the experiment with PRKD2 was 0% each time.
Take `COc1cccc(-c2ccc3c(NC(=O)C4CC4)n[nH]c3n2)c1` [SB-710903]: the “%Inh” value is on record as 58% in the experiment with PIP5K1A; 65% in the experiment on PIP5K1C; 20% with PIP5K2B; 64% in the experiment with PIP5K2C; 0% in the experiment with PKAC-alpha (setting [1]); 0% in the experiment on PKAC-beta (setting [1]). Further, the “%Inh” value with PKMYT1 amounted to 8%; with PKN1 (setting [1]), 0%; in the experiment with PKN2, 0%; with PLK1, 0%; in the experiment on PLK2, 0%; in the experiment with PLK3, 0%. Further, the “%Inh” value with PLK4 is 6%; in the experiment with PRKCD (setting [1]), 0%; with PRKCE, 23%; with PRKCH, 10%; in the experiment on PRKCI (setting [1]), 11%; in the experiment on PRKCQ, 0%. The “%Inh” value in the experiment with PRKD1 and in the experiment on PRKD2 was 0% in each case.
As for `CCn1c(-c2nonc2N)nc2c(C#CC(C)(C)O)ncc(OCCCCN)c21.O=C(O)C(F)(F)F.O=C(O)C(F)(F)F` [GSK507274], the “%Inh” value worked out at 26% in the experiment with PIP5K1A; 0% with PIP5K1C; 6% in the experiment on PIP5K2B; 0% with PIP5K2C; 92.5% in the experiment on PKAC-alpha (1 µM); 95.6% in the experiment on PKAC-beta (1 µM). Further, the “%Inh” value with PKMYT1 is on record as 0%; with PKN1 (1 µM), 5%; with PKN2, 0%; in the experiment with PLK1 it was 5%; in the experiment with PLK2, 0%; in the experiment with PLK3, 0%. Moreover, the “%Inh” value in the experiment with PLK4 was 0%; with PRKCD (1 µM), 91%; in the experiment on PRKCE, 98%; with PRKCH, 97.7%; with PRKCI (1 µM), 78%; in the experiment on PRKCQ, 86%. Also, the “%Inh” value in the experiment on PRKD1 was 29%; in the experiment with PRKD2, 23%.
With `O=C(Nc1cccc(Oc2ccc3nc(NC(=O)C4CC4)cn3n2)c1)c1ccccc1C(F)(F)F`, the “%Inh” value in the experiment with PIP5K1A was found to be 39%; with PIP5K1C it was 33%; in the experiment on PIP5K2B, 0%; in the experiment on PIP5K2C, 34%; in the experiment on PKAC-alpha (setting [1]), 0%; with PKAC-beta (setting [1]) it was 34%. For the same molecule, the “%Inh” value with PKMYT1 was 0%; in the experiment with PKN1 (setting [1]), 0%; in the experiment with PKN2 it was 0%; with PLK1, 0%; in the experiment with PLK2, 0%; with PLK3, 4%. In addition, the “%Inh” value in the experiment on PLK4 was 0%; in the experiment on PRKCD (setting [1]), 3%; in the experiment on PRKCE, 6%; in the experiment with PRKCH, 0%; in the experiment with PRKCI (setting [1]), 28%; in the experiment with PRKCQ, 0%. Besides, the “%Inh” value in the experiment with PRKD1 and with PRKD2 was 0% each time.
As to `Cn1cc(-c2[nH]c3cc(NC(=O)[C@H](N)C4CCCCC4)cc4c3c2C=NNC4=O)cn1`, the “%Inh” value in the experiment on PIP5K1A came out at 33%; in the experiment with PIP5K1C, 52%; in the experiment on PIP5K2B, 82%; in the experiment with PIP5K2C, 41%; with PKAC-alpha (setting [1]) it was 70%; in the experiment on PKAC-beta (setting [1]), 63%. For the same molecule, the “%Inh” value is 2% in the experiment with PKMYT1; 88% in the experiment on PKN1 (setting [1]); 90.5% in the experiment on PKN2; 0% in the experiment on PLK1; 68% in the experiment on PLK2; 36% in the experiment on PLK3. Further, the “%Inh” value is given as 99.9% in the experiment on PLK4; 45% in the experiment with PRKCD (setting [1]); 79% in the experiment with PRKCE; 53% with PRKCH; 59% with PRKCI (setting [1]); 78% with PRKCQ. In addition, the “%Inh” value in the experiment with PRKD1 and with PRKD2 was 0% each time.
With `C[C@@H]1CC[C@@H](C(=O)Nc2ccccc2)CN1c1cc(-c2ccc3c(N)n[nH]c3c2)nc(N)n1` [GSK2286062], the “%Inh” value with PIP5K1A came out at 0%; in the experiment on PIP5K1C, 18%; in the experiment with PIP5K2B it was 3%; in the experiment on PIP5K2C it was 4%; in the experiment with PKAC-alpha (setting [1]), 0%; in the experiment with PKAC-beta (setting [1]), 0%. Also, the “%Inh” value was 16% with PKMYT1; 0% in the experiment with PKN1 (setting [1]); 0% in the experiment on PKN2; 0% in the experiment on PLK1; 0% in the experiment on PLK2; 0% with PLK3. Moreover, the “%Inh” value in the experiment with PLK4 was determined as 0%; in the experiment on PRKCD (setting [1]), 9%; in the experiment on PRKCE it was 6%; with PRKCH, 14%; in the experiment with PRKCI (setting [1]), 15%; in the experiment with PRKCQ, 0%. Also, the “%Inh” value was 0% in the experiment on PRKD1 and 23% with PRKD2.
As for `CN1CCN(Cc2cccc(-c3ccc4c(Nc5ccc(Oc6ccccc6)cc5)ccnc4c3)c2)CC1` [GW578342], the “%Inh” value turned out to be 26% in the experiment on PIP5K1A; 59% in the experiment on PIP5K1C; 12% with PIP5K2B; 9% with PIP5K2C; 0% in the experiment with PKAC-alpha (setting [1]); 0% in the experiment on PKAC-beta (setting [1]). Further, the “%Inh” value came to 0% in the experiment on PKMYT1; 0% in the experiment with PKN1 (setting [1]); 27% in the experiment on PKN2; 0% in the experiment with PLK1; 0% in the experiment with PLK2; 1% with PLK3. Besides, the “%Inh” value was determined as 0% with PLK4; 15% with PRKCD (setting [1]); 6% in the experiment on PRKCE; 2% with PRKCH; 19% in the experiment with PRKCI (setting [1]); 3% with PRKCQ. For the same molecule, the “%Inh” value in the experiment with PRKD1 was found to be 0%; with PRKD2 it was 18%.
On to `CN1CCN(CCCNc2nccc(-c3c(-c4ccc(F)cc4)nn4cc(C(F)(F)F)ccc34)n2)CC1` [GW621581], for which the “%Inh” value in the experiment with PIP5K1A came to 0%; in the experiment on PIP5K1C, 11%; in the experiment with PIP5K2B it was 0%; with PIP5K2C, 0%; in the experiment with PKAC-alpha (setting [1]), 0%; in the experiment on PKAC-beta (setting [1]), 9%. Further, the “%Inh” value in the experiment on PKMYT1 is reported as 0%; in the experiment on PKN1 (setting [1]), 12%; in the experiment on PKN2, 0%; in the experiment on PLK1, 0%; with PLK2 it was 0%; with PLK3 it was 0%. For the same molecule, the “%Inh” value in the experiment with PLK4 is reported as 12%; in the experiment with PRKCD (setting [1]), 7%; in the experiment on PRKCE, 0%; in the experiment with PRKCH, 20%; with PRKCI (setting [1]) it was 19%; with PRKCQ, 7%. The entries for the “%Inh” value in the experiment on PRKD1 and in the experiment with PRKD2 were 47% and 34%, respectively.
Take `CCCCc1nn2ncccc2c1-c1ccnc(Nc2ccc(N3CCN(C)CC3)cc2)n1` [GW684941]: the “%Inh” value with PIP5K1A is recorded as 33%; in the experiment on PIP5K1C, 48%; in the experiment with PIP5K2B, 5%; in the experiment on PIP5K2C, 96.7%; in the experiment on PKAC-alpha (setting [1]), 0%; in the experiment on PKAC-beta (setting [1]), 8%. Also, the “%Inh” value turned out to be 0% with PKMYT1; 5% in the experiment on PKN1 (setting [1]); 0% with PKN2; 0% in the experiment with PLK1; 0% in the experiment on PLK2; 0% in the experiment on PLK3. For the same molecule, the “%Inh” value was determined as 74% in the experiment on PLK4; 0% in the experiment with PRKCD (setting [1]); 14% in the experiment with PRKCE; 0% in the experiment with PRKCH; 17% in the experiment on PRKCI (setting [1]); 0% with PRKCQ. In addition, the “%Inh” value in the experiment on PRKD1 turned out to be 63%; with PRKD2, 55%.

Values taken from PMC5540273 (PLoS ONE, 2017).
